# Screening data from PubChem.
# gsp agonist – qHTS for Agonist of gsp, the Etiologic Mutation Responsible for Fibrous Dysplasia/McCune-Albright Syndrome: qHTS. 340,000 tested, 0.13% active. Potency, µM (titrated, usually from 76.9 µM), without a hit: top-dose activation (cAMP increase), hits mostly activators. AID 624287, 2012. gsp mutant cells, cAMP HTRF, 30 min; active = well fitted activation curve with a large enough effect; inconclusive = small, poorly fitted or top-dose-only effect, or another doubt; inactive = no such curve, though single readings can be large or run the other way; cell line not stated here;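 also: phosphodiesterase inhibitor Ro 20-1724 added with compounds to block cAMP breakdown; nearly all actives have a fitted effect of over 60% in size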
#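 Cells in DMEM/10% FBS with G418 were pretreated with compounds in DMSO plus […] (300 uM stock) for 30 min at 37C. cAMP was measured by HTRF (cAMP-d2 plus anti-cAMP antibody-K) after 30 min at room temperature.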
# ASM inhibitor – Inhibitors of Secretory Acid Sphingomyelinase (S-ASM): qHTS; Sphingomyelin phosphodiesterase (Homo sapiens), P17405; placental ASM, HMU-PC fluorogenic substrate, 60 min; Potency, µM (doses to about 57.5 µM), for the others: at the top dose activity change, negative = inhibition, usual class: inhibitors; 340,000 tested, 0.006% active; active = well fitted inhibition curve with a large enough effect; inconclusive = small, poorly fitted or top-dose-only effect; inactive = no such curve, though single readings can be large or run the other way
# Target sequence (P17405 47-631 limits assumed): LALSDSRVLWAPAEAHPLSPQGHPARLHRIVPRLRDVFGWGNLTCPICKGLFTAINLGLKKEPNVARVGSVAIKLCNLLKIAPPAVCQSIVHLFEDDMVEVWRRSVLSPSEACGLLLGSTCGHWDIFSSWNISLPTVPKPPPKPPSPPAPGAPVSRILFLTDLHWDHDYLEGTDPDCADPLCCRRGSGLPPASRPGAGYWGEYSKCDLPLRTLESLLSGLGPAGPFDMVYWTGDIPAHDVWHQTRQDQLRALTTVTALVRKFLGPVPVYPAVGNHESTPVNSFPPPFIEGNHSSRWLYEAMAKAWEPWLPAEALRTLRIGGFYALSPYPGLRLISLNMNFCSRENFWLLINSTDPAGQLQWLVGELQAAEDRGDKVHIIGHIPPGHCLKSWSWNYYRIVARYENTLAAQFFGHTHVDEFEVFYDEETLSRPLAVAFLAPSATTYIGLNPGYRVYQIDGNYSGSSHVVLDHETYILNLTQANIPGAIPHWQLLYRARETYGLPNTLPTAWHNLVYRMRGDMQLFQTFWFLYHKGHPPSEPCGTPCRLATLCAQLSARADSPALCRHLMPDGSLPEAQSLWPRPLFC
#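 Fluorogenic HMU-PC substrate (9 uM final) is turned over by placental ASM in 60 min at 37 C after a 10 min compound preincubation. Reaction ended by alkaline stop (pH 10), with fluorescence read at 386/447 nm.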
# MBNL1 CUG block – qHTS Assay for Inhibitors of MBNL1-poly(CUG) RNA binding; Muscleblind-like protein 1 (Homo sapiens), Q9NR56; TR-FRET MBNL1-His/biotin-(CUG)12 binding, 665/545 ratio; Potency, µM (series often up to 57.5 µM), for inactives: top-dose activity change, negative = inhibition, hits mostly inhibitors; 280,000 tested, 0.036% active; active = well fitted inhibition curve with a large enough effect in the signal ratio, with a control signal flat, not every such curve was filed as active; inconclusive = small, poorly fitted or top-dose-only effect, or effect the other way, or a change in a side signal; inactive = no such curve, though single readings can be large or run the other way; the % refers to the signal ratio; also: % is scaled to controls: 0 for no effect and ±100 for the full control effect
#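 TR-FRET between His-tagged MBNL1 and biotin-(CUG)12 RNA, detected with Tb anti-His antibody (0.055 ng/ul) and streptavidin-XL665 (5 nM), 60 min at room temperature. Compounds titrated 92 nM to 58 uM; 665/545 nm ratio normalized to buffer and complex controls.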
# gsp antag – qHTS for Antagonists of gsp, the Etiologic Mutation Responsible for Fibrous Dysplasia/McCune-Albright Syndrome: qHTS. gsp-mutant cells, cAMP HTRF, 30 min. Potency, µM (highest dose often 76.9 µM), for inactives: top-dose activity change, negative = inhibition, hits mostly inhibitors. 340,000 tested, 0.4% active. AID 624288, 2012; calls by dose curve; cell line not stated here;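 also: intracellular cAMP measured with PDE inhibitor Ro 20-1724 present during compound exposure; % is scaled to controls: 0 for no effect and ±100 for the full control effect; nearly all actives have a fitted effect of over 65% in size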
#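 Cells in G418 medium, seeded 16-24 h, 37C; buffer exchange to DPBS + 1 mM CaCl2, 0.5 mM MgCl2, 0.05% BSA; cpds in DMSO + […] (300 uM stock), 30 min 37C; HTRF cAMP detection.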
# BCR signal inh – qHTS Assay to Find Inhibitors of Chronic Active B-Cell Receptor Signaling. Potency, µM (doses to about 46.1 µM), without a hit: top-dose activity change, negative = inhibition, usual class: inhibitors. AID 493014, 2011. 340,000 tested, 0.05% active. ABC-DLBCL IkBa-CBG/CBR reporter, luminescence ratio, 4 h; active = well fitted inhibition curve with a large enough effect in the signal ratio, with a control signal flat, not every such curve was filed as active; inconclusive = small, poorly fitted or top-dose-only effect, or effect the other way, or a change in a side signal; the % refers to the signal ratio;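 also: plate controls were basal doxycycline-induced cells for no effect and cells given 10 µM MG132 for full effect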
#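 Concentration-response series (up to 46 uM) were applied to TMD8 dual-reporter cells for 4 h at 37C with doxycycline. Green/red ratio, after filter-overlap correction, defined %Activity; red signal alone was normalised to basal cells and zero luminescence.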
# Starred values were filed as active, the others as inactive; i = inactive; ? = inconclusive; . = not tested or not shown; [ ] = another dose, or the depositor's remark. Hits are enriched below; roughly 0.62% of the tested compounds scored in any of these assays. Potency is read from the fitted curve at half-maximal effect.
SMILES,gsp agonist,ASM inhibitor,MBNL1 CUG block,gsp antag,BCR signal inh
CCn1c(=O)cc(SCC(=O)N2CCN(c3ccccn3)CC2)c2ccccc21,7%,2%,-10%,-5%,16µM*
CCCC(=O)Nc1ccc2c(c1)c1ccccc1n2CC,2%,-1%,.,-2%,?
COc1cccc(CNS(=O)(=O)c2ccc3c(c2)N(C)CCO3)c1,1%,-2%,-6%,-10%,-7%
Cc1cc(C)c(S(=O)(=O)N2CCN(C(=O)CCn3nc(C)c(C)c3C)CC2)c(C)c1,-3%[15.4 µM],-2%,-3%,-2%,-11%
OCC(CO)c1cnnc2ccccc12,1%,5%,.,6%,.
Cc1ccc(NC(=O)Cc2ccc(Cl)c(Cl)c2)cc1S(=O)(=O)N(C)C,-4%,-19%,.,?,?
CC(=O)n1cc([C@H]2C=C(C(=O)N3CCN(Cc4ccccc4)CC3)O[C@@H](OCCCCO)C2)c2ccccc21,.,7%,?,35µM*,-3%
O=C1C=CC(=O)c2c(O)c(N3CCN(CCOCCO)CC3)c(Br)c(O)c21,?,-2%,.,25µM*,.
CCOCCCNC(=S)N1CCN(c2nc(-c3ccccc3)cs2)CC1,-59%,-6%,4%,50µM*,-4%
CCOc1ccc(S(=O)(=O)NCC(c2ccco2)S(=O)(=O)c2ccc(C)cc2)cc1 (stereo not given),.,.,.,.,13%
COc1ccccc1C1C2=C(CC(C)(C)CC2=O)N(CC(=O)O)C2=C1C(=O)CC(C)(C)C2,-18%,i,17%,2%,8%
CC1OC(OC2C(CO)OC(OCC3OC(OC(=O)[C@@]45CCC(C)(C)C[C@@H]4C4=CC[C@@H]6[C@@]7(C)CCC(OC8OCC(O)C(O)C8OC8OC(C)C(O)C(O)C8O)[C@@](C)(CO)C7CC[C@@]6(C)[C@]4(C)CC5)C(O)C(O)C3O)C(O)C2O)C(O)C(O)C1O (stereo not given in full),.,-4%,.,40µM*,.
Cn1c(=O)c([N+](=O)[O-])c(Cl)c2ccccc21,-2%[15.4 µM],4%,9%,28µM*,?
O=C(CCCN1C(=O)/C(=C/c2cccs2)SC1=S)Nc1cccc(O)c1,-14%,-24%,?,45µM*,?
O=C(Nc1ccccc1Cl)c1ccc2c(=O)n3c(nc2c1)CCC3,-11%,4%,.,-15%,?
COc1cccc(NC(=O)CN(C)C(C)C(=O)N2CCCCC2)c1 (stereo not given),13%,2%,.,6%,0%
CCn1c(=NC(=O)CS(=O)(=O)c2ccc(C)cc2)sc2cccc(OC)c21,5%,0%,.,35µM*,2%
O=C(CSCC(=O)Nc1nc(-c2ccc3c(c2)OCO3)cs1)Nc1nccs1,6%,-13%,-8%,32µM*,0%
CCN1C(=NCCc2cccs2)N[C@@H](c2cccs2)C(C(=O)OC)=C1C,.,8%,6%,3%,?
Cc1cc(C)n2c(SCC(=O)Nc3cc(C)on3)nnc2n1,22µM*,0%,-6%,10%,24%
CO/N=C/c1ccc(N2CCN(C(=O)c3ccc(F)cc3)CC2)c([N+](=O)[O-])c1,25%,-11%,?,35µM*,-2%
CCOC(=O)C1=C(C)N=c2s/c(=C/c3ccc(OCC(=O)O)cc3)c(=O)n2C1c1ccc(F)cc1 (stereo not given),41%,12%,?,22µM*,?
O=C(Nc1ccc(C(=O)Oc2ccccc2)c(O)c1)c1ccco1,8%,-19%,-11%,35µM*,?
COc1ccc(-n2c(=S)[nH]c3cc(C(=O)NCc4cccnc4)ccc3c2=O)c(OC)c1,13%,-3%,-4%,-11%,-6%
Cn1c(=O)n(C)c2cc([N+](=O)[O-])c(N3CCN(S(=O)(=O)c4ccccc4)CC3)cc21,-61%,-13%,?,25µM*,?
Cc1ccc(C)c(C(=O)OCC(=O)Nc2cccc(S(=O)(=O)N3CCCCC3)c2)c1,5%,-2%,.,25µM*,?
Cc1ccc(-c2nnc(N3CCCCC3)c3ccccc23)cc1,-33%,0%,2%,35µM*,0%
COc1cc(OC)c(NC(=O)c2ccccc2F)cc1Cl,?,40%,3%,-6%,?
Cc1ccc(S(=O)(=O)N2CCOCC2)cc1NC(=O)COC(=O)CNC(=O)c1ccccc1,6%,4%,.,17%,6%
CCN(CC)C(=O)COc1coc(CN2CCN(c3ccccc3F)CC2)cc1=O,?,1%,-1%,17%,-3%
